{"source": "the supplement of paper PMC12282887", "assay_in_all_cases": "promoter activity interaction Z-score (Lux/OD deviation from empty-vector control); higher = stronger promoter induction by the compound", "key": {"[1]": {"test_system": "E. coli BW25113 acrABp lux reporter", "outline": "(§1)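 E. coli BW25113 (wild type or marA, soxS or rob deletion) carrying low-copy luxCDABE promoter reporters grew in 40 µl LB Lennox in 384-well plates at 37°C. Each compound was tested at four 1:2 dilutions in biological duplicates. OD600 and luminescence were read every 30 min for 12 h. Areas were taken over 0–8 h (wild type) or 1–9 h (mutants), and wells below 10% of median growth area were removed. The score is the Z-transformed residual of growth-normalised luminescence fitted against the empty-vector control.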"}, "[2]": {"test_system": "E. coli BW25113 micFp lux reporter", "outline": "as §1"}, "[3]": {"test_system": "E. coli BW25113 ompFp lux reporter", "outline": "as §1"}, "[4]": {"test_system": "E. coli BW25113 robp lux reporter", "outline": "as §1"}, "[5]": {"test_system": "E. coli BW25113 soxSp lux reporter", "outline": "as §1"}, "[6]": {"test_system": "E. coli BW25113 tolCp lux reporter", "outline": "as §1"}, "[7]": {"conditions": "22.5 µg/ml, genetic background: wild type"}, "[8]": {"conditions": "22.5 µg/ml, genetic background: ΔmarA"}, "[9]": {"conditions": "22.5 µg/ml, genetic background: Δrob"}, "[10]": {"conditions": "22.5 µg/ml, genetic background: ΔsoxS"}, "[11]": {"conditions": "45 µg/ml, genetic background: wild type"}, "[12]": {"conditions": "45 µg/ml, genetic background: ΔmarA"}, "[13]": {"conditions": "45 µg/ml, genetic background: Δrob"}, "[14]": {"conditions": "45 µg/ml, genetic background: ΔsoxS"}, "[15]": {"conditions": "90.1 µg/ml, genetic background: wild type"}, "[16]": {"conditions": "90.1 µg/ml, genetic background: ΔmarA"}, "[17]": {"conditions": "90.1 µg/ml, genetic background: Δrob"}, "[18]": {"conditions": "90.1 µg/ml, genetic background: ΔsoxS"}, "[19]": {"conditions": "180.2 µg/ml, genetic background: wild type"}, "[20]": {"conditions": "180.2 µg/ml, genetic background: ΔmarA"}, "[21]": {"conditions": "180.2 µg/ml, genetic background: Δrob"}, "[22]": {"conditions": "180.2 µg/ml, genetic background: ΔsoxS"}}, "note": "± gives the standard deviation of the averaged measurements."}
{"molecule": "CC(=O)Oc1ccccc1C(=O)O", "note": "[Acetylsalicylic acid]", "values": [{"measurement": "promoter activity interaction Z-score", "setting": "[1]; [7]", "result": "-0.0985 ± 0.4"}, {"measurement": "promoter activity interaction Z-score", "setting": "[1]; [8]", "result": "-0.517 ± 0.098"}, {"measurement": "promoter activity interaction Z-score", "setting": "[1]; [9]", "result": "-0.0077 ± 0.088"}, {"measurement": "promoter activity interaction Z-score", "setting": "[1]; [10]", "result": "-0.0154 ± 0.64"}, {"measurement": "promoter activity interaction Z-score", "setting": "[1]; [11]", "result": "-0.074 ± 0.32"}, {"measurement": "promoter activity interaction Z-score", "setting": "[1]; [12]", "result": "0.0467 ± 0.55"}, {"measurement": "promoter activity interaction Z-score", "setting": "[1]; [13]", "result": "0.166 ± 0.1"}, {"measurement": "promoter activity interaction Z-score", "setting": "[1]; [14]", "result": "0.231 ± 0.27"}, {"measurement": "promoter activity interaction Z-score", "setting": "[1]; [15]", "result": "-0.285 ± 0.52"}, {"measurement": "promoter activity interaction Z-score", "setting": "[1]; [16]", "result": "-0.333 ± 1.1"}, {"measurement": "promoter activity interaction Z-score", "setting": "[1]; [17]", "result": "-0.137 ± 0.07"}, {"measurement": "promoter activity interaction Z-score", "setting": "[1]; [18]", "result": "0.467 ± 0.76"}, {"measurement": "promoter activity interaction Z-score", "setting": "[1]; [19]", "result": "0.092 ± 0.075"}, {"measurement": "promoter activity interaction Z-score", "setting": "[1]; [20]", "result": "-0.505 ± 0.22"}, {"measurement": "promoter activity interaction Z-score", "setting": "[1]; [21]", "result": "0.377 ± 0.044"}, {"measurement": "promoter activity interaction Z-score", "setting": "[1]; [22]", "result": "1.71 ± 1.2"}, {"measurement": "promoter activity interaction Z-score", "setting": "[2]; [7]", "result": "0.2 ± 0.11"}, {"measurement": "promoter activity interaction Z-score", "setting": "[2]; [8]", "result": "0.0379 ± 0.26"}, {"measurement": "promoter activity interaction Z-score", "setting": "[2]; [9]", "result": "0.404 ± 0.28"}, {"measurement": "promoter activity interaction Z-score", "setting": "[2]; [10]", "result": "0.0828 ± 0.038"}, {"measurement": "promoter activity interaction Z-score", "setting": "[2]; [11]", "result": "0.294 ± 0.19"}, {"measurement": "promoter activity interaction Z-score", "setting": "[2]; [12]", "result": "0.0785 ± 0.071"}, {"measurement": "promoter activity interaction Z-score", "setting": "[2]; [13]", "result": "0.518 ± 0.31"}, {"measurement": "promoter activity interaction Z-score", "setting": "[2]; [14]", "result": "0.285 ± 0.12"}, {"measurement": "promoter activity interaction Z-score", "setting": "[2]; [15]", "result": "0.237 ± 0.08"}, {"measurement": "promoter activity interaction Z-score", "setting": "[2]; [16]", "result": "0.0592 ± 0.067"}, {"measurement": "promoter activity interaction Z-score", "setting": "[2]; [17]", "result": "1.19 ± 0.68"}, {"measurement": "promoter activity interaction Z-score", "setting": "[2]; [18]", "result": "0.855 ± 0.27"}, {"measurement": "promoter activity interaction Z-score", "setting": "[2]; [19]", "result": "1.38 ± 0.096"}, {"measurement": "promoter activity interaction Z-score", "setting": "[2]; [20]", "result": "0.189 ± 0.12"}, {"measurement": "promoter activity interaction Z-score", "setting": "[2]; [21]", "result": "2.72 ± 0.048"}, {"measurement": "promoter activity interaction Z-score", "setting": "[2]; [22]", "result": "2.65 ± 0.019"}, {"measurement": "promoter activity interaction Z-score", "setting": "[3]; [7]", "result": "0.15 ± 0.52"}, {"measurement": "promoter activity interaction Z-score", "setting": "[3]; [8]", "result": "-0.0334 ± 0.0097"}, {"measurement": "promoter activity interaction Z-score", "setting": "[3]; [9]", "result": "-0.332 ± 0.11"}, {"measurement": "promoter activity interaction Z-score", "setting": "[3]; [10]", "result": "-0.533 ± 0.19"}, {"measurement": "promoter activity interaction Z-score", "setting": "[3]; [11]", "result": "0.0711 ± 0.62"}, {"measurement": "promoter activity interaction Z-score", "setting": "[3]; [12]", "result": "-0.0561 ± 0.37"}, {"measurement": "promoter activity interaction Z-score", "setting": "[3]; [13]", "result": "-0.229 ± 0.49"}, {"measurement": "promoter activity interaction Z-score", "setting": "[3]; [14]", "result": "-0.162 ± 0.16"}, {"measurement": "promoter activity interaction Z-score", "setting": "[3]; [15]", "result": "-0.597 ± 0.69"}, {"measurement": "promoter activity interaction Z-score", "setting": "[3]; [16]", "result": "-0.411 ± 0.14"}, {"measurement": "promoter activity interaction Z-score", "setting": "[3]; [17]", "result": "-0.956 ± 0.38"}, {"measurement": "promoter activity interaction Z-score", "setting": "[3]; [18]", "result": "0.0662 ± 0.72"}, {"measurement": "promoter activity interaction Z-score", "setting": "[3]; [19]", "result": "-0.594 ± 0.36"}, {"measurement": "promoter activity interaction Z-score", "setting": "[3]; [20]", "result": "-0.771 ± 0.14"}, {"measurement": "promoter activity interaction Z-score", "setting": "[3]; [21]", "result": "-0.628 ± 0.52"}, {"measurement": "promoter activity interaction Z-score", "setting": "[3]; [22]", "result": "-0.165 ± 0.36"}, {"measurement": "promoter activity interaction Z-score", "setting": "[4]; [7]", "result": "0.17 ± 0.36"}, {"measurement": "promoter activity interaction Z-score", "setting": "[4]; [8]", "result": "-0.635 ± 0.24"}, {"measurement": "promoter activity interaction Z-score", "setting": "[4]; [9]", "result": "0.299 ± 0.26"}, {"measurement": "promoter activity interaction Z-score", "setting": "[4]; [10]", "result": "-0.394 ± 1.1"}, {"measurement": "promoter activity interaction Z-score", "setting": "[4]; [11]", "result": "0.406 ± 0.86"}, {"measurement": "promoter activity interaction Z-score", "setting": "[4]; [12]", "result": "0.328 ± 0.074"}, {"measurement": "promoter activity interaction Z-score", "setting": "[4]; [13]", "result": "0.109 ± 1.1"}, {"measurement": "promoter activity interaction Z-score", "setting": "[4]; [14]", "result": "0.454 ± 0.65"}, {"measurement": "promoter activity interaction Z-score", "setting": "[4]; [15]", "result": "-0.235 ± 0.3"}, {"measurement": "promoter activity interaction Z-score", "setting": "[4]; [16]", "result": "0.332 ± 0.19"}, {"measurement": "promoter activity interaction Z-score", "setting": "[4]; [17]", "result": "-0.142 ± 0.65"}, {"measurement": "promoter activity interaction Z-score", "setting": "[4]; [18]", "result": "0.2 ± 0.77"}, {"measurement": "promoter activity interaction Z-score", "setting": "[4]; [19]", "result": "-0.797 ± 0.23"}, {"measurement": "promoter activity interaction Z-score", "setting": "[4]; [20]", "result": "-0.595 ± 0.25"}, {"measurement": "promoter activity interaction Z-score", "setting": "[4]; [21]", "result": "-0.635 ± 0.52"}, {"measurement": "promoter activity interaction Z-score", "setting": "[4]; [22]", "result": "-0.507 ± 0.57"}, {"measurement": "promoter activity interaction Z-score", "setting": "[5]; [7]", "result": "0.245 ± 0.03"}, {"measurement": "promoter activity interaction Z-score", "setting": "[5]; [8]", "result": "0.396 ± 0.012"}, {"measurement": "promoter activity interaction Z-score", "setting": "[5]; [9]", "result": "0.336 ± 0.03"}, {"measurement": "promoter activity interaction Z-score", "setting": "[5]; [10]", "result": "0.386 ± 0.52"}, {"measurement": "promoter activity interaction Z-score", "setting": "[5]; [11]", "result": "0.214 ± 0.2"}, {"measurement": "promoter activity interaction Z-score", "setting": "[5]; [12]", "result": "0.405 ± 0.076"}, {"measurement": "promoter activity interaction Z-score", "setting": "[5]; [13]", "result": "0.388 ± 0.19"}, {"measurement": "promoter activity interaction Z-score", "setting": "[5]; [14]", "result": "0.494 ± 0.84"}, {"measurement": "promoter activity interaction Z-score", "setting": "[5]; [15]", "result": "0.119 ± 0.042"}, {"measurement": "promoter activity interaction Z-score", "setting": "[5]; [16]", "result": "0.218 ± 0.23"}, {"measurement": "promoter activity interaction Z-score", "setting": "[5]; [17]", "result": "0.406 ± 0.2"}, {"measurement": "promoter activity interaction Z-score", "setting": "[5]; [18]", "result": "0.157 ± 0.64"}, {"measurement": "promoter activity interaction Z-score", "setting": "[5]; [19]", "result": "0.054 ± 0.12"}, {"measurement": "promoter activity interaction Z-score", "setting": "[5]; [20]", "result": "0.327 ± 0.073"}, {"measurement": "promoter activity interaction Z-score", "setting": "[5]; [21]", "result": "0.525 ± 0.097"}, {"measurement": "promoter activity interaction Z-score", "setting": "[5]; [22]", "result": "0.502 ± 1.1"}, {"measurement": "promoter activity interaction Z-score", "setting": "[6]; [7]", "result": "0.458 ± 0.6"}, {"measurement": "promoter activity interaction Z-score", "setting": "[6]; [8]", "result": "-1.26 ± 1.6"}, {"measurement": "promoter activity interaction Z-score", "setting": "[6]; [9]", "result": "-0.642 ± 0.11"}, {"measurement": "promoter activity interaction Z-score", "setting": "[6]; [10]", "result": "0.238 ± 0.11"}, {"measurement": "promoter activity interaction Z-score", "setting": "[6]; [11]", "result": "0.0937 ± 0.17"}, {"measurement": "promoter activity interaction Z-score", "setting": "[6]; [12]", "result": "0.783 ± 0.48"}, {"measurement": "promoter activity interaction Z-score", "setting": "[6]; [13]", "result": "0.602 ± 0.1"}, {"measurement": "promoter activity interaction Z-score", "setting": "[6]; [14]", "result": "0.898 ± 0.65"}, {"measurement": "promoter activity interaction Z-score", "setting": "[6]; [15]", "result": "0.202 ± 0.78"}, {"measurement": "promoter activity interaction Z-score", "setting": "[6]; [16]", "result": "1.21 ± 0.39"}, {"measurement": "promoter activity interaction Z-score", "setting": "[6]; [17]", "result": "1.08 ± 0.51"}, {"measurement": "promoter activity interaction Z-score", "setting": "[6]; [18]", "result": "1.29 ± 0.033"}, {"measurement": "promoter activity interaction Z-score", "setting": "[6]; [19]", "result": "-0.456 ± 0.15"}, {"measurement": "promoter activity interaction Z-score", "setting": "[6]; [20]", "result": "-0.659 ± 0.06"}, {"measurement": "promoter activity interaction Z-score", "setting": "[6]; [21]", "result": "1.91 ± 0.78"}, {"measurement": "promoter activity interaction Z-score", "setting": "[6]; [22]", "result": "2.01 ± 0.4"}]}
